Test results from ChEMBL document CHEMBL3433997, “St. Jude Leishmania screening dataset” (2016).
“And” between values parts separate entries of the source, which are not always exact repeats. Equal values may be shown once.

molecular target: Solute carrier family 2, facilitated glucose transporter member 1 (Homo sapiens) (UniProt P11166); assay: ST_JUDE_LEISH: Cytotoxicity at 2uM final concentration against transgenic Leishmania Mexicana promastigotes LmGLUT1 that are glucose transport deficient and complemented with the human glucose transporter GLUT1. Activity is measured by DNA content using SYBR green in vitro; format: functional
Sequence (P11166 whole entry): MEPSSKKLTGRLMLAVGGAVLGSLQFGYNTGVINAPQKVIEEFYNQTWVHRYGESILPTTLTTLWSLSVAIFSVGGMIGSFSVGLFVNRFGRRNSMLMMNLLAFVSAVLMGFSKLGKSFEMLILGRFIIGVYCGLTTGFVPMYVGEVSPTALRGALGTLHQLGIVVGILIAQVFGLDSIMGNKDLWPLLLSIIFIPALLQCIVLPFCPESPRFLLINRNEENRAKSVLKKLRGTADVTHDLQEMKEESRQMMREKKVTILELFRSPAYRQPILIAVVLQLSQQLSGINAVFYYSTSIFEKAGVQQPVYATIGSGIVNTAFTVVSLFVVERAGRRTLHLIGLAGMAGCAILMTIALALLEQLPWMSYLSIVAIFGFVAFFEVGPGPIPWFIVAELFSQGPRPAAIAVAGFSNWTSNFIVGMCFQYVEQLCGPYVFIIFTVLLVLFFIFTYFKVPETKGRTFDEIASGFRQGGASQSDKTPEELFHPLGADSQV

Row | SMILES | inhibition
1 | COc1cc(F)c2ncc(Cl)c([C@@H](O)CN3CCC(NCc4cc5c(cn4)OCCO5)CC3)c2c1 | 9.42%
2 | O=[N+]([O-])c1ccc(C=NNc2nc3ccccc3[nH]2)cc1 | -0.91%
3 | Cc1cccc(-c2nn(-c3ccccc3)c3[nH]c(=O)c(CNC4CCCC4)cc23)c1 | 2.26%
4 | Nc1ccc(-c2nc3cc(Oc4ccc5[nH]c(-c6ccc(N)cc6)nc5c4)ccc3[nH]2)cc1 | -3.07%
5 | CC(C)(C)c1cc([N+](=O)[O-])cc(C(=O)Nc2ccccc2C(F)(F)F)c1O | 0.47%
6 | N#Cc1cccc(C(=O)Nc2ccc(-c3cccc(CN4CCCC4)c3)cc2)c1 | 55.6%
7 | O=C(Nc1cccc(OCCN2CCCC2)c1)Nc1ccc(Cl)c(Cl)c1 | 1.92%
8 | CN1CCC(c2cc3c(cc2Br)CCN3C(=O)Nc2ccc(-c3ccncc3)c(Cl)c2)CC1 | 0.33%
9 | COc1ccc2nc3cc(Cl)ccc3c(Nc3ccc(C(=O)O)cc3)c2c1 | 5.95%
10 | CCCO[C@H](C(=O)OC)[C@@H](CC1Cc2ccccc2C1)C(=O)NCCC1=CCCCC1 | 1.54%
11 | CN(C(=O)/C=C/c1ccccc1F)C1CCN(CCCCCNC(=O)/C=C/c2ccc(Cl)c(Cl)c2)CC1 | 5.19%
12 | CCOc1ccc(CCCON2C(=N)N=C(N)NC2(C)C)cc1 | 9.39%
13 | CCN(CC)CCN(Cc1ccc(-c2ccc(C(F)(F)F)cc2)cc1)C(=O)Cn1c(/C=C/c2ccco2)nc(=O)c2ccccc21 | -0.7%
14 | COc1ccc(C(=O)N2CCC(C(=O)NC(C)c3ccc(-n4ccnc4)cc3)CC2)c2ccccc12 (stereo not given) | -1.06%
15 | Cc1cc(CNCC2CCC(CNCCCc3ccccc3)CC2)ccc1O (stereo not given) | 9.97%
16 | CCC[C@@H](/C=N/N(C)C(=O)OC(C)(C)C)NC(=O)[C@H](CC(C)C)NC(=O)c1cc2cccc(OC)c2o1 | 3.02%
17 | COc1ccc2ncc(C#N)c(CCN3C[C@H](CNCc4ccccc4)[C@H](O)C3)c2n1 | 3.18%
18 | O=C(Nc1cccc(-c2cccc(-c3nc4ccccc4[nH]3)c2)c1)NC1CC1c1ccccc1 (stereo not given) | 6.53% and 2.58%
19 | c1cc(CNCCc2ccncc2)cc(-c2ccc(-c3nc4ccccc4[nH]3)s2)c1 | 0.32%
20 | Fc1ccc2[nH]c(-c3cccc(-c4cccc(CN5CCN(c6cnccn6)CC5)c4)c3)nc2c1 | 7.08%

Row | SMILES | inhibition
21 | CNc1ccc(CNCc2cccc(-c3ccc(-c4nc5ccccc5[nH]4)cc3)c2)cc1 | 0.78%
22 | CN(C)Cc1cccc(-c2ccc3ccnc(N)c3c2)c1 | 1.78%
23 | COc1cc(Nc2nccc(Nc3ccc4c(C)n[nH]c4c3)n2)cc2ccccc12 | 5.04%
24 | CC(CNC(=N)c1cccc(C(=N)NCC(C)Oc2cccc(C3CCCCC3)c2)n1)Oc1cccc(C2CCCCC2)c1 (stereo not given) | 5.5%
25 | CN(C)CCNCc1cccc(-c2ccc3c(Nc4ccc(F)cc4Cl)ccnc3c2)c1 | 3.59%
26 | COc1ccc(-n2nc(C(=O)NCCC3=CCCCC3)c3ccccc3c2=O)cc1 | 0.62%
27 | Cc1cccc2nc(-c3ccc(-c4ccc(NC(=O)Nc5ccc(F)c(F)c5F)cc4)cc3)[nH]c12 | 8.48%
28 | CC(C)CNC(=O)c1cncc(-c2ccc(CN(C)C3CCN(C)CC3)cc2)c1 | 4.89%
29 | CCC[C@@H]([C@@H](CC(C)C)C(=O)N[C@@H](CCCCNC(=O)OCc1ccccc1)C(=O)Nc1ncccn1)N(O)C=O | 19.1%
30 | Cc1cccc(NC(=O)NC2CCN(CCCCCNC(=O)/C=C/c3ccc(Cl)c(Cl)c3)CC2)c1 | 4.31%
31 | CCN(CCCN1CCCCC1)c1cc(C)nc(Nc2cccc3c2CCCC3)n1 | 3.95%
32 | Cc1cc(SC(C)(C)C)cc2c(Cl)c(C(N)=O)cnc12 | 89%
33 | O=C(Nc1cccc([N+](=O)[O-])c1)Nc1cccc(C(F)(F)F)c1 | 1.48%
34 | CC(C)NCc1cccc(-c2cccc(NC(=O)c3ccc(C#N)cc3)c2)c1 | -1.2%
35 | Cc1ccc(Cc2c(C)nc3nc(N)nc(N)c3c2C)cc1 | 69.9%
36 | CCn1ccc2c(N3CCCC3=O)cc(C(=O)N[C@@H](Cc3ccccc3)[C@H](O)CNC3CCCCC3)cc21 | 4.2%
37 | CCOc1ccc(-c2nonc2NC(=O)CC(C)C)cc1OCC | -0.61%
38 | N#Cc1ccc(N(CCOC(=O)c2ccccc2)Cc2ccccc2C(F)(F)F)cc1C(F)(F)F | 1.67%
39 | CCOC(=O)c1nc(-c2ccccc2)[nH]c1NC(=S)NC1CCCCC1 | -0.61%
40 | CC(C)(C)C(=O)N1CCN(c2ccc([N+](=O)[O-])c(NC3CC3)c2)CC1 | 2.03%

molecular target: Hexose transporter 1 (Plasmodium falciparum) (UniProt O97467); assay: ST_JUDE_LEISH: Cytotoxicity at 2uM final concentration against transgenic Leishmania Mexicana promastigotes LmPfHT that are glucose transport deficient and complemented with the Plasmodium falciparum hexose transporter. Activity is measured by DNA content using SYBR green in vitro; format: functional

Row | SMILES | inhibition
41 | COc1cc(F)c2ncc(Cl)c([C@@H](O)CN3CCC(NCc4cc5c(cn4)OCCO5)CC3)c2c1 | 8.83%
42 | O=[N+]([O-])c1ccc(C=NNc2nc3ccccc3[nH]2)cc1 | 0.53%
43 | Cc1cccc(-c2nn(-c3ccccc3)c3[nH]c(=O)c(CNC4CCCC4)cc23)c1 | 2.39%
44 | Nc1ccc(-c2nc3cc(Oc4ccc5[nH]c(-c6ccc(N)cc6)nc5c4)ccc3[nH]2)cc1 | 0.6%
45 | CC(C)(C)c1cc([N+](=O)[O-])cc(C(=O)Nc2ccccc2C(F)(F)F)c1O | -0.82%
46 | N#Cc1cccc(C(=O)Nc2ccc(-c3cccc(CN4CCCC4)c3)cc2)c1 | 6.55%
47 | O=C(Nc1cccc(OCCN2CCCC2)c1)Nc1ccc(Cl)c(Cl)c1 | 2.15%
48 | CN1CCC(c2cc3c(cc2Br)CCN3C(=O)Nc2ccc(-c3ccncc3)c(Cl)c2)CC1 | 1.09%
49 | COc1ccc2nc3cc(Cl)ccc3c(Nc3ccc(C(=O)O)cc3)c2c1 | -1.31%
50 | CCCO[C@H](C(=O)OC)[C@@H](CC1Cc2ccccc2C1)C(=O)NCCC1=CCCCC1 | 1.34%
51 | CN(C(=O)/C=C/c1ccccc1F)C1CCN(CCCCCNC(=O)/C=C/c2ccc(Cl)c(Cl)c2)CC1 | 4.23%
52 | CCOc1ccc(CCCON2C(=N)N=C(N)NC2(C)C)cc1 | 10.4%
53 | CCN(CC)CCN(Cc1ccc(-c2ccc(C(F)(F)F)cc2)cc1)C(=O)Cn1c(/C=C/c2ccco2)nc(=O)c2ccccc21 | -0.97%
54 | COc1ccc(C(=O)N2CCC(C(=O)NC(C)c3ccc(-n4ccnc4)cc3)CC2)c2ccccc12 (stereo not given) | -0.1%
55 | Cc1cc(CNCC2CCC(CNCCCc3ccccc3)CC2)ccc1O (stereo not given) | 8.79%
56 | CCC[C@@H](/C=N/N(C)C(=O)OC(C)(C)C)NC(=O)[C@H](CC(C)C)NC(=O)c1cc2cccc(OC)c2o1 | 3.92%
57 | COc1ccc2ncc(C#N)c(CCN3C[C@H](CNCc4ccccc4)[C@H](O)C3)c2n1 | 3.76%
58 | O=C(Nc1cccc(-c2cccc(-c3nc4ccccc4[nH]3)c2)c1)NC1CC1c1ccccc1 (stereo not given) | 5.02% and 2.99%
59 | c1cc(CNCCc2ccncc2)cc(-c2ccc(-c3nc4ccccc4[nH]3)s2)c1 | -0.86%
60 | Fc1ccc2[nH]c(-c3cccc(-c4cccc(CN5CCN(c6cnccn6)CC5)c4)c3)nc2c1 | 5.74%

Row | SMILES | inhibition
61 | CNc1ccc(CNCc2cccc(-c3ccc(-c4nc5ccccc5[nH]4)cc3)c2)cc1 | -1.69%
62 | CN(C)Cc1cccc(-c2ccc3ccnc(N)c3c2)c1 | 3.34%
63 | COc1cc(Nc2nccc(Nc3ccc4c(C)n[nH]c4c3)n2)cc2ccccc12 | 2.79%
64 | CC(CNC(=N)c1cccc(C(=N)NCC(C)Oc2cccc(C3CCCCC3)c2)n1)Oc1cccc(C2CCCCC2)c1 (stereo not given) | 4.37%
65 | CN(C)CCNCc1cccc(-c2ccc3c(Nc4ccc(F)cc4Cl)ccnc3c2)c1 | 3.29%
66 | COc1ccc(-n2nc(C(=O)NCCC3=CCCCC3)c3ccccc3c2=O)cc1 | -0.88%
67 | Cc1cccc2nc(-c3ccc(-c4ccc(NC(=O)Nc5ccc(F)c(F)c5F)cc4)cc3)[nH]c12 | 8.02%
68 | CC(C)CNC(=O)c1cncc(-c2ccc(CN(C)C3CCN(C)CC3)cc2)c1 | 5.48%
69 | CCC[C@@H]([C@@H](CC(C)C)C(=O)N[C@@H](CCCCNC(=O)OCc1ccccc1)C(=O)Nc1ncccn1)N(O)C=O | 21.5%
70 | Cc1cccc(NC(=O)NC2CCN(CCCCCNC(=O)/C=C/c3ccc(Cl)c(Cl)c3)CC2)c1 | 3.83%
71 | CCN(CCCN1CCCCC1)c1cc(C)nc(Nc2cccc3c2CCCC3)n1 | 2.39%
72 | Cc1cc(SC(C)(C)C)cc2c(Cl)c(C(N)=O)cnc12 | 93.7%
73 | O=C(Nc1cccc([N+](=O)[O-])c1)Nc1cccc(C(F)(F)F)c1 | 1.8%
74 | CC(C)NCc1cccc(-c2cccc(NC(=O)c3ccc(C#N)cc3)c2)c1 | 1.04%
75 | Cc1ccc(Cc2c(C)nc3nc(N)nc(N)c3c2C)cc1 | 73.4%
76 | CCn1ccc2c(N3CCCC3=O)cc(C(=O)N[C@@H](Cc3ccccc3)[C@H](O)CNC3CCCCC3)cc21 | 7.08%
77 | CCOc1ccc(-c2nonc2NC(=O)CC(C)C)cc1OCC | -0.84%
78 | N#Cc1ccc(N(CCOC(=O)c2ccccc2)Cc2ccccc2C(F)(F)F)cc1C(F)(F)F | 1.18%
79 | CCOC(=O)c1nc(-c2ccccc2)[nH]c1NC(=S)NC1CCCCC1 | -0.88%
80 | CC(C)(C)C(=O)N1CCN(c2ccc([N+](=O)[O-])c(NC3CC3)c2)CC1 | 2.58%
